± gives the standard deviation of the averaged measurements. Whole data set: some 33,000 sequences, median “E-score (rank enrichment, -0.5 to 0.5)” near -0.0075, cut for the highest 2% near 0.23. This excerpt belongs to a sample that is enriched for the highest values.
system: WT Max(13-93) synthetic (M65Nle); assay: PBM 8-mer E-score (E-score (rank enrichment, -0.5 to 0.5)); higher = stronger preferential binding
Experimental: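 Protein binding microarray (universal PBM chip covering all 10-mers in fixed probe flanks) with chemically synthesized human Max(13-93) bHLH-LZ analogs (not full-length Max) bearing noncanonical residues (hArg, Tha, Aib, Nle at 65) and aromatic Cys staples. Read-out per 8-mer (and its reverse complement): E-score (rank-based enrichment, -0.5 to 0.5) and Z-score of median probe intensity.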

Row | Sequence | PBM 8-mer E-score
1 | ACCTAATG | 0.00028 ± 0.0032
2 | ATGTGCGC | 0.1696 ± 0.00066
3 | CGACGTGC | -0.0266 ± 0.031
4 | CCGTTATA | 0.132 ± 0.018
5 | CCTTCGAA | 0.0583 ± 0.015
6 | GCCATACA | 0.0396 ± 0.039
7 | GTTGTCTA | 0.224 ± 0.094
8 | AATGTGCG | 0.115 ± 0.0056
9 | GAGTCTTA | -0.0474 ± 0.024
10 | ACAACACG | 0.261 ± 0.034
11 | GCAATCAC | 0.0355 ± 0.036
12 | AAGATACT | 0.0763 ± 0.011
13 | ATCCTAAC | 0.133 ± 0.071
14 | TAACTATA | 0.259 ± 0.13
15 | CCCGCCCA | 0.183 ± 0.043
16 | CACCCTTA | 0.118 ± 0.056
17 | CGGATGAC | 0.00616 ± 0.15
18 | GAATTGCA | 0.06 ± 0.059
19 | ACCACGTA | 0.0522 ± 0.0021
20 | ATGACAAT | 0.264 ± 0.018
21 | TGTAAAAA | 0.248 ± 0.099
22 | GTAGTGAC | -0.0549 ± 0.095

Row | Sequence | PBM 8-mer E-score
23 | CTTAAGTA | 0.0679 ± 0.077
24 | GGACTGCA | -0.017 ± 0.043
25 | TCTCGGAA | -0.232 ± 0.095
26 | GGTGTGCA | -0.0425 ± 0.051
27 | GACGTGGC | -0.0348 ± 0.019
28 | TAAACACA | 0.182 ± 0.021
29 | ACATGCAC | 0.244 ± 0.065
30 | TCGTGAAA | -0.119 ± 0.14
31 | AATTAAGC | 0.0692 ± 0.079
32 | AATCCAAC | 0.0162 ± 0.14
33 | GCGTTATA | 0.108 ± 0.025
34 | ACTAGGTA | 0.102 ± 0.04
35 | ATGTGTAG | 0.25 ± 0.041
36 | AAGTGACT | -0.00483 ± 0.05
37 | TCATCACA | 0.116 ± 0.011
38 | CCATACAG | -0.026 ± 0.18
39 | GCTGCAGA | -0.00761 ± 0.073
40 | AAGTTGGC | -0.119 ± 0.0037
41 | AGCGTGCA | 0.285 ± 0.03
42 | AAGTGTAT | 0.149 ± 0.018
43 | GCATGACA | 0.2006 ± 0.0015
44 | AAAAATAC | 0.2 ± 0.033

Row | Sequence | PBM 8-mer E-score
45 | CCTGGCCC | -0.288 ± 0.052
46 | AATAACTA | 0.125 ± 0.0044
47 | ATGCCACA | 0.00378 ± 0.092
48 | CATGTGCG | 0.296 ± 0.028
49 | CCATGCAC | 0.0862 ± 0.038
50 | ACAATACT | 0.117 ± 0.14
51 | ACTATATC | 0.21 ± 0.015
52 | CATGTAGA | 0.193 ± 0.018
53 | ATGTGATA | 0.259 ± 0.018
54 | ACCTCGAT | -0.1167 ± 0.00076
55 | CTTTTTCA | 0.144 ± 0.055
56 | TGTGTTAA | 0.226 ± 0.034
57 | AATGAATC | -0.141 ± 0.014
58 | CGTGGAAA | 0.267 ± 0.071
59 | CCGCGTGC | 0.268 ± 0.051
60 | GAGATGCC | 0.078 ± 0.063
61 | GAACCAGC | -0.132 ± 0.07
62 | AAAATGAA | 0.138 ± 0.00081
63 | ACGCATGC | 0.281 ± 0.04
64 | GACAACAC | 0.025 ± 0.0086
65 | CATAATTA | 0.236 ± 0.025
66 | CACATGTC | 0.186 ± 0.026

Row | Sequence | PBM 8-mer E-score
67 | CCAGGACC | -0.162 ± 0.086
68 | ATTTTATG | 0.19 ± 0.12
69 | ACACACGC | 0.208 ± 0.02
70 | CATGTATA | 0.24379 ± 0.00015
71 | TGGAAAAA | 0.0641 ± 0.057
72 | CAACAAGA | 0.0122 ± 0.26
73 | CTAACCAC | 0.139 ± 0.0048
74 | GCAGAAAC | 0.0456 ± 0.087
75 | CGCAATGC | -0.0961 ± 0.12
76 | CAGTGAGC | -0.263 ± 0.02
77 | AAAAGCAA | 0.066 ± 0.13
78 | GTGTCTGA | 0.00783 ± 0.11
79 | TAATGACA | 0.256 ± 0.013
80 | AAAACATG | 0.28 ± 0.024
81 | GTTTCCGA | 0.0231 ± 0.1
82 | AACTCCGG | -0.0587 ± 0.069
83 | AGTATAAT | 0.259 ± 0.07
84 | CACGCGAA | 0.0737 ± 0.06
85 | ATACCAAA | 0.124 ± 0.029
86 | ATACATGG | 0.134 ± 0.045
87 | CGTAGAAA | 0.2 ± 0.024
88 | CCGTGTTA | 0.145 ± 0.056

Reference: the supplement of paper PMC12636033
